These results are taken from PubChem BioAssay (EPA / NIEHS).

Molecules are shown by their SMILES. Records with an inconclusive call do not appear. More than one record can exist for a structure, and the calls need not agree. Activity calls are given as the source filed them. Rule for the calls, unless noted: active = hit-call score of the fitted dose curve at least 0.9, where 1 is the maximum; inactive = score below 0.9.

Assay [1] is described as follows: CCTE_Shafer_MEA_dev_bursting_electrodes_number: CCTE's Neural Network Formation Assay for Number of Bursting Electrodes, Shafer Lab (AID 2284043; active = hit-call score of the fitted dose curve at least 0.9, where 1 is the maximum;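 for AC50: potency is for loss of bursting electrodes relative to DMSO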). The method, boiled down:
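Read-out is the per-well number of electrodes bursting at least once every 2 minutes, recorded on days 5, 7, 9 and 12 and collapsed by trapezoidal area under the curve. Cultures were primary rat cortical neurons on MEA plates, treated continuously from plating.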

The nature of assay [2]: CCTE_Shafer_MEA_dev_per_burst_interspike_interval: CCTE's Neural Network Formation Assay for Burst Interspike Interval, Shafer Lab (AID 2284044).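 For AC50: potency for a decrease of within-burst interspike interval below DMSO level.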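 Note: mean spike spacing inside bursts as AUC over recordings on days 5 7 9 12.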 The procedure, abridged: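 Primary rat cortical neurons on 48-well MEA plates, exposed from day 0 through day 12, treatment renewed at DIV 5 and 9. Within-burst interspike interval recorded days 5, 7, 9, 12, well-averaged, summarised as AUC; negative fit versus DMSO.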

Assay [3] in a line: CCTE_Shafer_MEA_dev_burst_duration_mean: CCTE's Neural Network Formation Assay for Mean Burst Duration, Shafer Lab (AID 2284045).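 For AC50: curve fitted for loss meaning shorter burst duration than DMSO.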 The method, boiled down: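 Read-out: average first-to-last-spike interval within single-electrode bursts, averaged over bursting electrodes per well, then summarised as area under the curve across days 5, 7, 9 and 12. Developing rat cortical networks were exposed from day 0.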

A short description of assay [4]: CCTE_Shafer_MEA_dev_inter_network_spike_interval_mean: CCTE's Neural Network Formation Assay for Mean Inter-network Spike Interval, Shafer Lab (AID 2284047). The method, boiled down:
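Rat cortical cultures, 1.5 x 10^5 cells/well on 48-well MEA plates; continuous exposure days 0–12, medium and compound refreshed DIV 5, 9. Mean time between consecutive network-spike peaks; AUC across DIV 5/7/9/12; DMSO baseline, negative fitting direction.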

The nature of assay [5]: CCTE_Shafer_MEA_dev_network_spike_number: CCTE's Neural Network Formation Assay for Number of Network Spikes, Shafer Lab (AID 2284048).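 For AC50: fit as a loss of signal meaning fewer network spikes than DMSO.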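 Note: synchronized bursts across electrodes counted on days 5 7 9 12 and integrated as AUC.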 The method, boiled down:
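Developing networks of primary rat cortical neurons are treated over 12 days starting at plating, with media and compound fully replaced on DIV 5 and 9. Network spike counts from four recording days are integrated as trapezoidal AUC.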

A short description of assay [6]: CCTE_Shafer_MEA_dev_spike_duration_mean: CCTE's Neural Network Formation Assay for Mean Spike Duration, Shafer Lab (AID 2284051).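 For AC50: potency for a decrease in mean network spike duration versus DMSO.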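 Note: mean network spike duration pooled as area under curve over DIV 5 to 12 recordings.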 The method, boiled down:
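Readout is the average length of network spikes, clustered firing across electrodes, summed over DIV 5, 7, 9 and 12 as area under the curve. Neurons from rat cortex developed networks on MEA plates under continuous 12-day exposure.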

Assay [7] can be described thus: CCTE_Shafer_MEA_dev_network_spike_duration_std: CCTE's Neural Network Formation Assay for Standard Deviation of Network Spike Duration, Shafer Lab (AID 2284052).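 Note: hits are decreases in network spike duration SD versus DMSO vehicle.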 The procedure, abridged: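 Read-out is the trapezoidal area-under-the-curve across recordings made on days 5, 7, 9 and 12, fitted in the negative direction against DMSO baseline. Neurons were primary rat cortical cells treated from day 0, with treatment renewed at each feed.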

A short description of assay [8]: CCTE_Shafer_MEA_dev_per_network_spike_spike_percent: CCTE's Neural Network Formation Assay for Percent of Spikes in a Network Spike, Shafer Lab (AID 2284054). The method, boiled down:
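Rat primary cortical cultures, 1.5 x 10^5 cells/well on MEA. Continuous compound exposure d0–12, medium/compound renewed DIV 5, 9. Network-spike spike % (0.05 s peak window), AUC over 4 recordings, DMSO baseline.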

Assay [9] can be described thus: CCTE_Shafer_MEA_dev_AB: CCTE's Alamar Blue Assay for Cytotoxicity in the Neural Network Formation Assay, Shafer Lab (AID 2284083; active = hit-call score of the fitted dose curve at least 0.9, where 1 is the maximum;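 note: resazurin reduction fluorescence as viability of cultured neurons; twelve days of exposure from plating with re-dosing on DIV 5 and 9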). The method, boiled down:
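Fluorescent resazurin reduction serves as the viability read-out, with DMSO as negative control and baseline. Cells were primary rat cortical neurons grown on MEA plates and dosed from day 0 to day 12, treatment renewed on DIV 5 and 9.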

Assay [10] can be described thus: CCTE_Shafer_MEA_dev_mutual_information_norm: CCTE's Neural Network Formation Assay for Mutual Information Normalization, Shafer Lab (AID 2284091).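 For AC50: mutual information between electrodes summarised as area under curve across four recording days; potency is for a decrease in mutual information relative to DMSO.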 The method, boiled down: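 Developing rat cortical networks on 16-electrode MEA wells are treated throughout formation (DIV 0–12). Shared electrode information is recorded four times, converted to area-under-curve, and fitted for decreases against DMSO vehicle.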

A short description of assay [11]: CCTE_Shafer_MEA_dev_correlation_coefficient_mean: CCTE's Neural Network Formation Assay for Mean Correlation Coefficient, Shafer Lab (AID 2284093).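 For AC50: well mean pairwise spike train correlation integrated as AUC over recording days 5 to 12; potency fitted for loss of correlation relative to DMSO vehicle wells.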 The method, boiled down:
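Read-out: well-mean correlation coefficient of spike trains between electrode pairs, collapsed over four recording days as trapezoidal area-under-the-curve. Developing rat cortical neuron networks grown on MEAs received test chemical continuously from plating.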

Assay [12] in a line: CCTE_Shafer_MEA_dev_LDH: CCTE's Lactate Dehydrogenase Assay for Cytotoxicity in the Neural Network Formation Assay, Shafer Lab (AID 2284068; active = hit-call score of the fitted dose curve at least 0.9, where 1 is the maximum;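 note: exposure for twelve days from plating with re-dosing on DIV 5 and 9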). The procedure, abridged:
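Cytotoxicity companion to network-formation recordings: rat cortical neurons received compound over 12 days of development, re-dosed at DIV 5 and 9 feeds. Viability was inferred from LDH enzyme activity relative to DMSO.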

The nature of assay [13]: UKN2_HCS_IMR90_neural_migration: University of Konstanz (UKN) Leist Lab Neural Crest Cell Migration Assay in human induced IMR90 Pluripotent Stem Cells (UKN2) (AID 2284204). The settings on record: actives raise or lower the signal. The method, boiled down:
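Migration of human IMR90-derived neural crest cells into a stopper-defined gap is imaged after 24 h chemical treatment. Activity is fitted bidirectionally relative to DMSO.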

Assay [14] can be described thus: IUF_NPC1b_proliferation_BrdU_72hr: Leibniz Research Institute for Environmental Medicine (IUF) 72-hour Neural Progenitor Cell Bromodeoxyuridine (BrdU) Proliferation Assay (NPC1b) (AID 2284207). The procedure, abridged: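 Proliferation of primary human neural progenitor cells: 72 h compound treatment at 37C, 5% CO2, pH 7.2-7.6, in EGF/FGF-containing medium. Readout is BrdU uptake (last 16 h) by chemiluminescent ELISA, normalised to DMSO.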

A short description of assay [15]: IUF_NPC1a_proliferation_area_72hr: Leibniz Research Institute for Environmental Medicine (IUF) 72-hour Neural Progenitor Cell Proliferation Area Assay (NPC1a) (AID 2284208). The procedure, abridged:
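Single 0.25–0.35 mm human fetal neural progenitor spheres in proliferation medium with EGF and FGF, exposed 72 h from plating without renewal at 37C, pH 7.2-7.6. Sphere area growth measured by automated phase-contrast imaging, relative to DMSO.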

Assay [16] is described as follows: IUF_NPC1_viability_72hr: Viability Assessment at 72 hours in the Leibniz Research Institute for Environmental Medicine (IUF) Neural Progenitor Cell Proliferation Assay (NPC1) (AID 2284209). The procedure, abridged:
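Human fetal-cortex neural progenitor spheres (0.25–0.35 mm, one per well) grown in EGF/FGF proliferation medium at 37C, pH 7.2-7.6, exposed 72 h without renewal; viability read as alamar blue resazurin-to-resorufin fluorescence relative to DMSO.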

The nature of assay [17]: CCTE_Mundy_HCI_Cortical_Synap_Neur_Matur_NeuriteSpotCountPerNeuriteLength: CCTE's Synaptogenesis and Neurite Maturation Assay in rat cortical cells for Neurite Spot Count per Neurite Length, Mundy Lab (AID 2284210). The procedure, abridged:
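Primary rat cortical neurons, compound exposure DIV 7–12, 288.33 h endpoint. Hoechst, anti-MAP2 and anti-synaptophysin labelling; neurite-associated puncta per neurite length scored by automated imaging relative to DMSO controls.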

The test system of the next assay is DIO3 (gene 1735). The assay is described as follows: CCTE_GLTED_hDIO3: CCTE's human Deiodinase 3 (DIO3) Inhibition Assay, Great Lakes Toxicology and Ecology Division (GLTED) Lab (AID 2284055; active = hit-call score of the fitted dose curve at least 0.9, where 1 is the maximum;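 note: potency is for inhibition seen as loss of released iodide signal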). The procedure, abridged:
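Cell-free assay with human DIO3 enzyme produced by adenovirus expression; enzyme incubated with test chemical for 3 hours. Liberated iodide then measured by Sandell-Kolthoff absorbance; loss of signal versus DMSO baseline indicates inhibition, run in triplicate.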

A short description of assay [18]: CCTE_Shafer_MEA_acute_LDH: CCTE's Lactate Dehydrogenase Assay for Cytotoxicity in the Neural Acute Assay, Shafer Lab (AID 2284086; active = hit-call score of the fitted dose curve at least 0.9, where 1 is the maximum;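 note: active means LDH release rises above DMSO vehicle level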). The procedure, abridged: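 Primary rat cortical neurons on 48-well MEA plates, treated on day 13 or 15 post-plating. After the 40-min recording with compound, medium LDH release was read by absorbance at 490 nm. Gain of signal was fitted against DMSO negative control.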

Another assay deals with DIO2 (gene 1734). The assay is described as follows: CCTE_GLTED_hDIO2: CCTE's human Deiodinase 2 (DIO2) Inhibition Assay, Great Lakes Toxicology and Ecology Division (GLTED) Lab (AID 2284050; active = hit-call score of the fitted dose curve at least 0.9, where 1 is the maximum). The procedure, abridged: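 Cell-free human DIO2 enzyme was incubated with test chemical for 3 h; iodide liberated from substrate was then quantified by the Sandell-Kolthoff reaction (absorbance), run in triplicate. Loss of signal versus DMSO baseline indicated inhibition.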

In the case of `OCC(F)(F)C(F)(F)C(F)(F)F`, the call in [1], in [2], in [3], in [4], in assay [5] and in [6] was inactive. Further, the outcome in assay [7], in [8], in assay [9], in [10] and in [11] was inactive.

Turning to `Cc1ccc(S(=O)(=O)OCC(F)(F)C(F)(F)C(F)(F)C(F)(F)C(F)(F)C(F)F)cc1`, the molecule was classed as inactive in assay [2], in assay [3], in assay [4], in assay [5], in assay [6] and in [7]. Moreover, the molecule was classed as inactive in assay [8], in assay [12], in assay [10] and in assay [11].

As a reminder, the AC50 is the midpoint of the concentration-response curve, whichever way the signal moves. As to `CC(CCl)OP(=O)(OC(C)CCl)OC(C)CCl` (stereo unspecified), the call in assay [1], in assay [2], in [3], in assay [4], in assay [5] and in [6] was inactive. For the same molecule, the molecule was called inactive in assay [7], in assay [8], in assay [12], in assay [9], in assay [10] and in [11]. In addition, the molecule was classed as inactive in assay [13], in [14], in [15], in [16] and in [17]. In addition, the AC50 in assay [6], in [8] and in [12] was 50 µM (active) in each case.

`O=P(O)(O)OCCC(F)(F)C(F)(F)C(F)(F)C(F)(F)C(F)(F)C(F)(F)F`: the AC50 in assay [1] is 0.1 µM (active); in assay [12], 21.5 µM (active); in [9], 24.7 µM (active). The call in [2], in assay [3], in assay [4], in assay [5], in assay [6] and in assay [7] was inactive. The call in assay [8], in [10] and in assay [11] was inactive.

Regarding `O=C(O)C(F)(F)C(F)(F)C(F)(F)C(F)(F)C(F)(F)C(F)(F)C(F)(F)C(F)(F)C(F)(F)C(F)(F)C(F)(F)C(F)(F)C(F)(F)F`, the AC50 with DIO3 (gene 1735) is 33.1 µM (active).

Turning to `CCCCC(CC)COP(=O)(O)OCC(CC)CCCC` (stereo unspecified), in [18], the molecule was classed as inactive.

Turning to `CC(Cc1ccc(O)c(O)c1)C(C)Cc1ccc(O)c(O)c1` (stereo unspecified), the results for the AC50 in the assay with DIO2 (gene 1734) and in the assay on DIO3 (gene 1735) were 19.3 µM (active) and 0.0863 µM (active), respectively.

Regarding `C=CC(=O)OCC(F)(F)C(F)(F)C(F)(F)C(F)(F)COC(=O)C=C`, the AC50 in assay [1] was 2.08 µM (active); in [2], 4.18 µM (active); in [3], 2.87 µM (active); in assay [5] it was 2.28 µM (active); with DIO2 (gene 1734), 12.8 µM (active); in [6] it was 7.64 µM (active). In addition, the AC50 in [8] was 4.37 µM (active); in the assay with DIO3 (gene 1735), 32.8 µM (active); in assay [12] it was 4.28 µM (active); in assay [9] it was 4.78 µM (active); in assay [10], 2.2 µM (active); in [11] it was 4.1 µM (active). Also, the outcome in assay [4] and in [7] was inactive.
